# Mcl1 Bid PPI: Mcl-1/Bid binding inhibitors, primary screen, biochemical, TR-FRET, 1536-well | TR-FRET Mcl-1/Bid-Dy647 peptide binding | 0.97% of 220,000 active | AID 1021, 2008 | inhibition, % at 21.7 µM | Induced myeloid leukemia cell differentiation protein Mcl-1 (Homo sapiens), Q07820;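 active = compounds that cut the binding signal by more than half at the single screening dose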;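 also: His-tagged Mcl-1 with europium anti-His antibody binding Bid BH3 peptide; 0% = Mcl-1 plus peptide wells and 100% = peptide-only wells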
# Target sequence (Q07820 whole entry, looked up): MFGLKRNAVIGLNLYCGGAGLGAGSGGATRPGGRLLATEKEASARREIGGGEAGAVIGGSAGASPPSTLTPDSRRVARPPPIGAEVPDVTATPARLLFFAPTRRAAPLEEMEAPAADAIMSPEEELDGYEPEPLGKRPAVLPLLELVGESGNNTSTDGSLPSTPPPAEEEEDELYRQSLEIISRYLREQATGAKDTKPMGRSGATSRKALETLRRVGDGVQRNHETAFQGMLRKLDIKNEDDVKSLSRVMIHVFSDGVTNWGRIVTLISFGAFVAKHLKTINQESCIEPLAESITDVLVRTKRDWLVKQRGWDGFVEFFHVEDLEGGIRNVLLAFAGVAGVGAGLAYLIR
# Hck Nef HTS: inhibitors of Nef-activated human Hck kinase, primary screen, biochemical, Z-Lyte FRET, 384-well, Hck-YEEI; Tyrosine-protein kinase HCK (Homo sapiens), P08631; Recombinant Hck-YEEI plus Nef, Z-Lyte FRET kinase assay; inhibition, % at 20 µM; 0.68% of 220,000 active; AID 463187, 2010;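 active = Hck-Nef kinase inhibition above about 50%, limit read from the data; inactive = inhibition below that limit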;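 also: 0% = DMSO with Hck plus Nef and 100% = Hck alone without Nef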
# 14-3-3 Bad inh: inhibitors of 14-3-3 zeta/Bad binding, primary screen, biochemical, TR-FRET, bovine 14-3-3 zeta | 14-3-3 protein zeta/delta (Bos taurus), P63103 | TR-FRET 14-3-3zeta/Dy647-pBad peptide displacement, 1 h | inhibition, % at 21.7 µM | 0.71% of 220,000 active | AID 781, 2007;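 active = inhibition above about 70%, limit read from the data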;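 also: 0% = full 14-3-3 plus peptide FRET controls and 100% = background without 14-3-3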
# Target sequence (P63103 whole entry, looked up): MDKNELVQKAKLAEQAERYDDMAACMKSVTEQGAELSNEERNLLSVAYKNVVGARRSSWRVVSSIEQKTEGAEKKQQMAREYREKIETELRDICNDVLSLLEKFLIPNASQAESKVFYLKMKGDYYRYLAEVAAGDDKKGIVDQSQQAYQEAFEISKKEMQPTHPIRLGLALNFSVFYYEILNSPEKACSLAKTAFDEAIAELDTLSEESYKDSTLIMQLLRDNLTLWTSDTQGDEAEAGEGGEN
# Mcl1-Noxa inh: Mcl-1/Noxa binding inhibitors, primary screen, biochemical, TR-FRET, 1536-well; 1.5% of 220,000 active; TR-FRET Mcl-1/Noxa peptide binding, 2 h; inhibition, % at 21.7 µM; Induced myeloid leukemia cell differentiation protein Mcl-1 (Homo sapiens), Q07820;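 active = compounds that cut the protein-peptide binding signal by more than 50% relative to plate controls in a single-dose test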;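 also: His-tagged Mcl-1 with rhodamine Noxa BH3 peptide and terbium anti-His antibody; 0% = Mcl-1 plus Noxa peptide wells and 100% = peptide-only wells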
# Pf gametocyte: late stage P. falciparum gametocyte viability inhibitors, primary screen, ATP luminescence, HTS; 0.065% of 150,000 active; AID 743093, 2013; P. falciparum stage V gametocytes, 24 h; inhibition, % at 10.9 µM;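 active = inhibition above the mean plus 3 SD of compounds within the control limits, set per campaign, cut at about 38% in these data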;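 also: 0% = DMSO wells and 100% = medium only without gametocytes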
# Bim-Mcl-1: inhibitors of Bim peptide binding to Mcl-1, primary screen, biochemical, bead-based flow cytometry, multiplex; Induced myeloid leukemia cell differentiation protein Mcl-1 (Homo sapiens), Q07820; AID 1009, 2008; Bim peptide-Mcl-1 binding; 0.1% of 190,000 active; inhibition, % at 10 µM; in the data active = inhibition above about 40%;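 also: 0% = no compound tracer wells and 100% = peptide blocker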
# The depositor's hits bear a star; nt = no result shown; [ ] = dose if it differs, or a comment. Only some compounds are listed: those with a hit (about 2.9% of all), similar ones and a draw of the others.
SMILES,Mcl1 Bid PPI,Hck Nef HTS,14-3-3 Bad inh,Mcl1-Noxa inh,Pf gametocyte,Bim-Mcl-1
CCNC(=S)NS(=O)(=O)c1ccc(C)cc1,-35.5,-0.4,0.2,-12.9,nt,-6.0
CC(Nc1nc(-c2ccc3c(c2)NC(=O)CO3)cs1)c1ccccc1 (centres undefined),-58.3,137.4*,-9.1,-2.1,-6.9,-2.0
O=C1C(Cl)=C(N2CCC(C(=O)O)CC2)C(=O)c2ccccc21,-14.1,1.6,2.1,52.2*,nt,nt
Cc1ccc(C2=NN=C(NC(=O)CSc3nc(C)cc(C)n3)SC2)cc1,50.2,0.1,4.6,7.8,0.7,-1.0
COC(=O)C1=C(C)NC(C)=C(C(=O)OC)C1C(=O)OCC(=O)Nc1ccc(C(C)=O)cc1,-17.5,13.2,-1.4,-0.1,nt,-1.0
CCOC(=O)N1CCN(c2nc(C)c3c(n2)CCCC3=O)CC1,70.8*,-1.0,-9.5,27.1,-28.6,0.0
COc1ccc(CCNC(=O)COC(=O)Cc2cccc3ccccc23)cc1,-5.4,-4.8,8.9,83.1*,2.7,-6.0
CC(=O)OC1CCC2(C)C(=CCC3C2CCC2(C)C3CC3OC4(CCC(C)CN4)C(C)C32)C1 (centres undefined),-16.6,13.9,8.2,24.5,nt,nt
O=C(CCc1nnc(CCCCc2ccccc2)o1)NC1CCCC1,-13.8,23.9,-3.6,-0.3,-7.0,-1.0
COc1cc(/C=C2\SC(=S)N(C(Cc3ccccc3)C(=O)O)C2=O)ccc1O (centres undefined),55.5*,12.9,9.6,18.7,-4.4,nt
O=c1[nH]c(CN2CCc3ccccc3C2)nc2ccccc12,10.5,2.1,-16.7,25.0,nt,-1.0
CCC(CC)c1nnc(NC(=O)c2cc(C(=O)OC)cc([N+](=O)[O-])c2)s1,0.6,3.9,-2.2,23.2,-2.4,-6.0
COc1cccc2c1C(=O)c1c(O)c3c(c(O)c1C2=O)C[C@@](O)(C(=O)CO)C[C@@H]3O[C@H]1C[C@H](N)[C@H](O)[C@H](C)O1,9.6,11.1,95.8*[fluorescence artefact?],60.0*,nt,34.0
CCOc1ccc2nc(NC(=O)/C=C/c3ccc4c(c3)OCO4)sc2c1,59.8*,26.7,39.5,56.2*,-6.8,0.0
CN(C)c1nc(Nc2ccccc2)nc(N(C)C)n1,13.1,0.9,80.1*,11.7,nt,0.0
COc1ccc(-n2nc3c(c2NC(=O)C24CC5CC(CC(C5)C2)C4)CS(=O)C3)cc1 (centres undefined),-19.5,0.2,5.1,2.7,nt,-1.0
O=c1c2cnn(-c3ccccc3)c2nc(-c2ccco2)n1-c1ccccc1,58.4*,0.2,59.4,23.2,20.3,2.0
Cc1ccc(-n2cnnn2)c2cccnc12,57.2*,-7.0,-4.3,-31.5,nt,8.0
Brc1ccc(OCCCN2CCOCC2)cc1,64.5*,2.6,67.5,8.0,nt,1.0
CCOC(=O)c1c(C)[nH]c(C(=O)COC(=O)/C=C/c2ccc(O)c(OC)c2)c1C,-19.7,5.7,29.5,44.4,nt,1.0
CCN(CC)C(=O)c1ccc(S(=O)(=O)NCc2cccnc2)cc1,-17.8,-0.5,-5.7,-8.0,13.2,-3.0
CCN(CC)c1ccc(N=Cc2c(C)[nH]c3ccccc23)cc1,-101.7,10.8,-5.7,60.7*,nt,-4.0
COC(=O)C1=C(C(=O)OC)C(c2cc(Br)ccc2O)c2sc(=O)[nH]c2S1 (centres undefined),7.1,29.0,-11.1,87.0*,-3.1,-1.0
Cc1ccc2ccc[n+](Cc3ccccc3)c2c1,nt,nt,nt,nt,-14.8,nt
Cc1cccc(NC(=O)CSc2nnc(-c3ccco3)c(-c3ccco3)n2)c1C,27.5,2.0,30.3,94.7*,nt,2.0
SMILES,Mcl1 Bid PPI,Hck Nef HTS,14-3-3 Bad inh,Mcl1-Noxa inh,Pf gametocyte,Bim-Mcl-1
O=C(Nc1ccc(NC(=O)c2ccccn2)cc1)C(=O)Nc1ccc2c(c1)OCCO2,34.3,18.1,43.2,54.1*,11.6,0.0
CCC(c1nnnn1Cc1cccs1)N1CCN(C2CCCC2)CC1 (centres undefined),54.3*,0.7,64.2,30.7,-12.8,0.0
CS(=O)(=O)N(Cc1ccc(C(=O)NCc2ccco2)cc1)c1ccccc1,-22.5,-1.2,-10.3,15.3,nt,3.0
N=c1c(C(=O)NCc2ccc(F)cc2)cc2c(=O)n3ccccc3nc2n1Cc1cccnc1,20.5,10.9,13.4,74.5*,nt,0.0
CCN1CCN(C(=O)c2ccc(OC)c(S(=O)(=O)Nc3ccc(C)cc3)c2)CC1,-6.4,20.2,-3.5,14.5,0.2,0.0
O=C(O)CCN1C(=O)/C(=C/c2cn(-c3ccccc3)nc2-c2cccs2)SC1=S,83.6*,40.2,75.6*,88.0*,nt,-2.0
CC1CCCN(C(=O)CSc2nnc(-c3ccc(S(=O)(=O)N4CCOCC4)cc3)n2C)C1 (centres undefined),-2.3,1.9,84.6*[fluorescence artefact?],0.7,nt,0.0
COc1ccc(-c2[nH]ncc2CN2CCCC2c2nonc2C)c(F)c1 (centres undefined),-12.8,9.5,0.4,13.2,38.6*,26.0
CCC(c1nnnn1C(C)(C)C)N1CCN(C2CCCC2)CC1 (centres undefined),-24.3,0.3,-7.3,0.1,4.1,0.0
COCCn1nnnc1C(c1ccc(O)c(OC)c1)N1CCc2ccccc2C1 (centres undefined),-10.1,-0.2,45.2,76.8*,-25.7,-1.0
O=C1[C@H]2[C@H](ON3CCCC[C@H]23)C(=O)N1c1cccc(C(F)(F)F)c1,-13.4,20.7,-2.2,7.7,nt,-6.0
CCOC(=O)CSc1nnc(-c2cc(OC)c(OC)c(OC)c2)o1,-34.4,16.2,1.3,3.9,6.7,0.0
Cc1cccc(C)c1NC(=O)CC(NCCc1ccccc1)C(=O)O (centres undefined),-12.7,3.5,-1.6,14.7,nt,-5.0
COc1ccc2[nH]c3c(=O)n(Cc4ccc(C(=O)N5CCCC5)cc4)c(=S)[nH]c3c2c1,-34.0,6.5,1.0,77.8*,-13.9,0.0
O=C(c1ccco1)N1C(=O)c2cccc3c(S(=O)(=O)N4CCCC4)ccc1c23,78.2*,1.5,3.6,61.1*,-6.1,-10.0
CC(=O)N1CCN(CC(=O)Nc2c(Cl)cccc2Cl)CC1,34.3,3.2,76.4*,24.9,nt,-1.0
O=C(COc1ccc([N+](=O)[O-])cc1)Nc1nnc(-c2cccnc2)s1,-11.1,20.2,20.4,68.8*,-8.0,nt
CCN1C(=O)/C(=C/C=C2\C=CN(CC)c3ccccc32)SC1=S,49.4,5.8,-9.9,63.6*,nt,6.0
O=C(c1cccnc1)N1CCN(Cc2cccc(Br)c2)CC1,19.1,11.0,71.2*,26.6,nt,0.0

# Bioassay records (PubChem)
